Structures can show the parent of a compound that is named as a salt. ± gives the standard deviation of the averaged measurements.
Test system: E. coli TESEC Mtb Alr
Assay: growth (OD600 after 10 h); higher = more growth (less inhibition)
Settings: compound 0.1 mM
Procedure: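 TESEC Mtb Alr E. coli, or the Alr+ wild-type control, in 384-well plates with Prestwick library compounds at 0.1 mM and 1% DMSO, across arabinose induction levels of 1E3 to 1E7 nM. Growth is read as OD600 after 10 h at 37 °C in triplicate biological replicates.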

[1] = arabinose 1000 nM, raw OD600 reference: median of DMSO wells 0.294, cell-free background 0.041
[2] = arabinose 10000 nM, raw OD600 reference: median of DMSO wells 0.264, cell-free background 0.041
[3] = arabinose 100000 nM, raw OD600 reference: median of DMSO wells 0.201, cell-free background 0.041
[4] = arabinose 1000000 nM, raw OD600 reference: median of DMSO wells 0.193, cell-free background 0.041
[5] = arabinose 10000000 nM, raw OD600 reference: median of DMSO wells 0.146, cell-free background 0.041

SMILES	growth [1]	growth [2]	growth [3]	growth [4]	growth [5]
CC(NCCC(c1ccccc1)c1ccccc1)c1ccccc1 (stereo not given) [Fendiline hydrochloride]	0.0413 ± 0.0034	0.03877 ± 0.00012	0.0416 ± 0.0018	0.0386 ± 0.00049	0.04153 ± 0.00035
Nc1ccc(S(=O)(=O)Nc2ncccn2)cc1 [Sulfadiazine]	0.288 ± 0.017	0.241 ± 0.0079	0.199 ± 0.036	0.1549 ± 0.0004	0.146 ± 0.0024
CN(Cc1cnc2nc(N)nc(N)c2n1)c1ccc(C(=O)N[C@@H](CCC(=O)O)C(=O)O)cc1 [Methotrexate]	0.285 ± 0.011	0.244 ± 0.013	0.195 ± 0.011	0.155 ± 0.0048	0.144 ± 0.002
CCCCC1(COC(=O)CCC(=O)O)C(=O)N(c2ccccc2)N(c2ccccc2)C1=O [Suxibuzone]	0.291 ± 0.013	0.244 ± 0.0044	0.192 ± 0.019	0.188 ± 0.0095	0.1314 ± 0.001
CCN(CC)CCOC(=O)c1ccc(N)cc1 [Procaine hydrochloride]	0.254 ± 0.065	0.273 ± 0.0077	0.2 ± 0.034	0.193 ± 0.0097	0.146 ± 0.0049
CC(=O)[C@H]1CC[C@H]2[C@@H]3CC=C4C[C@@H](O)CC[C@]4(C)[C@H]3CC[C@]12C [Pregnenolone]	0.235 ± 0.015	0.239 ± 0.016	0.173 ± 0.029	0.136 ± 0.0035	0.159 ± 0.0019
Nc1nc2c(ncn2COC(CO)CO)c(=O)[nH]1 [Ganciclovir]	0.283 ± 0.0092	0.2718 ± 0.0013	0.202 ± 0.023	0.183 ± 0.003	0.136 ± 0.0066
CCN(CC)C(=O)Nc1ccc(OCC(O)CNC(C)(C)C)c(C(C)=O)c1 (stereo not given) [Celiprolol HCl]	0.292 ± 0.0042	0.247 ± 0.0042	0.221 ± 0.028	0.171 ± 0.0053	0.135 ± 0.0071

Reference: the supplement of paper PMC9262897, “Low-cost anti-mycobacterial drug discovery using engineered E. coli” (Nature Communications, 2022)
